Bioassay records: PubChem BioAssay, The Scripps Research Institute Molecular Screening Center
Only some compounds are listed: those with a hit (about 3.4% of all), similar ones and a draw of the others.
ADAM10 inh: ADAM10 inhibition, QFRET primary screen. 370,000 compounds, 0.62% hits. O14672. inhibition, % at 7 µM. recombinant ADAM10, EDANS/DABCYL FRET peptide cleavage, 3 h. AID 720582;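 active = inhibition above a per-campaign cutoff equal to the mean of compounds falling between control-based bounds plus 3 SD, cut at about 20% in these data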;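 also: 0% = DMSO wells while the 100% control is not disclosed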
PLC-gamma1 inh: blocks human PLC-gamma1 enzyme activity; 370,000 compounds, 0.84% hits; inhibition, % at 12.2 µM; purified PLC-gamma1, fluorogenic substrate, fluorescence; P19174; in the data active = inhibition above about 9.5%
ADAM17 inh: inhibitors of human ADAM17; inhibition, % at 6.95 µM; 370,000 compounds, 0.83% hits; recombinant ADAM17, EDANS/DABCYL FRET peptide cleavage; P78536;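 active = inhibition above the mean of compounds lying between control limits plus 3 SD, set per campaign, cut at about 8.5% in these data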;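 also: 0% = DMSO-only wells as the low control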
PLC-beta3 inh: PLC-beta3 (human) inhibition, primary screen; 370,000 compounds, 0.18% hits; inhibition, % at 12.2 µM; Q01970; Purified PLC-beta3, fluorogenic substrate, fluorescence; AID 720704; in the data active = inhibition above about 11%;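 also: 0% = median of compound wells on plate and 100% = full blocker control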
HGIII-sPLA2 inh: Inhibits HGIII-sPLA2 liposome hydrolysis, primary screen | Q9NZ20 | QFRET BODIPY PC-A2 liposome hydrolysis, fluorescence | inhibition, % at 12.2 µM | 370,000 compounds, 0.56% hits | AID 743126;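 active = inhibition above mean plus 3 SD of compounds lying within the high and low control bounds, cut at about 19% in these data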;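 also: 0% = median of test compound wells and 100% = no enzyme DMSO wells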
proKLK7 act: activates the human kallikrein-7 zymogen | purified proKLK7, EDANS-DABCYL substrate fluorescence; 100% is mature enzyme control, 0% vehicle | AID 652039 | P49862 | 370,000 compounds, 0.9% hits | activation, % at 7 µM;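 active = activation above the mean of all tested compounds plus 3 SD, computed per campaign excluding outliers beyond control limits, cut at about 13% in these data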
Target sequence (P49862 whole entry, looked up): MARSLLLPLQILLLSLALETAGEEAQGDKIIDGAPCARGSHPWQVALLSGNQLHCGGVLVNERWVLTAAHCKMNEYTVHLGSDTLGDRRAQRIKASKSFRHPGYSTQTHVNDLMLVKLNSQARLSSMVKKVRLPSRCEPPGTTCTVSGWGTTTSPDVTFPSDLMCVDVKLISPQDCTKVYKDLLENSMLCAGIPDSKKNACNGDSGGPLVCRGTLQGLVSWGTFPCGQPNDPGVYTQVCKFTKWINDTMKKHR
proKLK7 act conf: confirmation of human kallikrein-7 zymogen activators | activation, % at 7 µM | purified proKLK7, EDANS-DABCYL substrate fluorescence; scaled: vehicle 0, mature enzyme 100 | shares compounds with proKLK7 act | 3,200 compounds, 68% hits;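 active = activation, as change over the incubation, above the mean of all tested compounds plus 3 SD, cut at about 13% in these data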
EDANS interfere: fluorescence interference counter-screen for KLK7 activators | shares compounds with proKLK7 act | EDANS-DABCYL substrate fluorescence interference, no enzyme, 4 h; solvent 0%, active enzyme control 100% | activation, % at 7 µM | 3,200 compounds, 80% hits;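 active = activation above the all-compound mean plus 3 SD, ignoring values outside control-based bounds, cut at about 4.8% in these data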;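 also: value is the 4 h activation minus the activation read at time zero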
* marks the source's active call; other numbers are inactive results; i = inactive; . = not tested or not shown.

SMILES	ADAM10 inh	PLC-gamma1 inh	ADAM17 inh	PLC-beta3 inh	HGIII-sPLA2 inh	proKLK7 act	proKLK7 act conf	EDANS interfere
CC(C)(C)N(NC(=O)Nc1ccc(Cl)cc1)C(=O)c1ccccc1	-2	-2	-1	0	-8	0	.	.
O=C(O)c1cc(-c2ccccc2)nc2nc(N3CCCCC3)sc12	i	-381	i	-391	-9	16*	44*	41*
C=C(C)Cn1c2ccc(NC(=O)CCc3cccnc3)cc2c(=O)n1C	i	-307	-437	-364	0	21*	23*	26*
N#C/C(=C(\O)c1ccco1)c1ccccn1	6	-3	-3	-7	0	0	.	.
Cc1cccc(NC(=O)c2ncn3c2C(=O)N(C)CC3)c1	1	2	2	5	9	0	.	.
Cc1ccc(S(=O)(=O)N/N=C/c2cccc3c2OCCO3)cc1	-13	-14	-3	-11	4	0	.	.
O=S(=O)(Nc1ccc(-c2nc3cccnc3s2)cc1)c1cc(F)ccc1F	i	-318	i	-481	-26	16*	20*	21*
OC1c2c(F)cccc2N=C2CCCCN21 (stereo not drawn)	i	-287	-275	-402	1	14*	11	8.3*
O=C(NCCc1ccc(F)cc1)Nc1ccccc1Cl	1	-4	3	-8	-3	1	.	.
Cc1cc(C)cc(NC(=O)NCCCN2CCN(c3ccc(F)cc3)CC2)c1	3	2	3	3	-11	1	.	.
CN(N=Cc1ccc(N(C)C)cc1)C(=O)c1ccccc1N	-10	1	-3	2	7	0	.	.
CC(=O)C1=C(C)N(Cc2ccc(F)cc2)C(=S)NC1c1cccc(Cl)c1 (stereo not drawn)	11	2	4	-5	-2	1	.	.
COc1ccc2[nH]c3c(=O)n(Cc4ccncc4)cnc3c2c1	i	-114	-301	-169	0	13*	7	9.8*
CCCC(=O)Oc1ccc2c(C)cc(=O)oc2c1	i	i	i	i	-3	656*	686*	706*
CCc1ccc(-c2cnc3nc[nH]c(=O)c3n2)cc1	i	i	-411	i	-10	15*	38*	39*
COc1ccc(OC)c(/C=N/NC2=NS(=O)(=O)c3ccccc32)c1	-19	-53	-6	-80	3	51*	52*	46*
C[C@H]1[C@H](NC(=O)c2ccc(Cl)c(C(F)(F)F)c2)CC[C@@]23CCCN2C(=O)CCC[C@@H]13	0	0	0	4	-2	.	.	.
O=C(COC(=O)c1ncc(Cl)c(Cl)c1Cl)Nc1ccccc1OC(F)F	-3	1	6	2	13	-1	.	.
Cc1ccc2nc3c(cc(C(N)=S)c(=N)n3CCCOC(C)C)c(=O)n2c1	i	-242	-366	-372	14	14*	3	3
CCCN1C(=O)c2ccccc2NC1c1cc(OC)c(OC)c(OC)c1 (stereo not drawn)	i	-289	-341	-377	9	16*	11	16*
CN(C)c1cccc(/C=C2\CC3(OC(=O)c4cccc(F)c4)CCCN2C3)c1 (stereo not drawn)	10	3	4	-2	10	0	.	.
Cc1ccc(N(CC(=O)NCc2ccccc2)S(=O)(=O)c2c(C)noc2C)cc1	7	1	-5	-2	-1	0	.	.
N#Cc1ccc(CC(=O)c2ccccc2)[nH]c1=O	-336	-143	-86	-166	-25	16*	100*	98*
S=C(NCc1ccccn1)Nc1cccc(Cl)c1	0	-1	-3	-6	5	0	.	.
CCC1Sc2ccc(S(=O)(=O)Nc3cc(OC)cc(OC)c3)cc2NC1=O (stereo not drawn)	5	3	0	-6	-24	1	.	.
SMILES	ADAM10 inh	PLC-gamma1 inh	ADAM17 inh	PLC-beta3 inh	HGIII-sPLA2 inh	proKLK7 act	proKLK7 act conf	EDANS interfere
CC1(c2nnc(-c3ccccc3)o2)CC(c2ccc([N+](=O)[O-])cc2)=NO1 (stereo not drawn)	4	3	1	4	2	1	.	.
Cc1c(CC(=O)NCC(=O)NCC(=O)N[C@@H](Cc2ccccc2)C(=O)O)c(=O)oc2c(C)c(O)ccc12	i	i	i	i	2	72*	61*	74*
Cc1ccc2nc(N3CCN(CCO)CC3)nc(-c3ccccc3)c2c1	-255	-287	-92	-385	-8	21*	6	4.1*
O=C(NC(=S)N1CCc2ccccc21)c1ccc(Br)o1	-3	-6	-2	-10	14	-1	.	.
Cc1nnc(SCC(=O)Nc2c(Cl)cccc2Cl)n(N)c1=O	4	4	3	-3	-2	0	.	.
Cc1ccc(C)n1-c1nccc(-c2cccs2)n1	i	i	i	i	0	52*	111*	136*
Cc1ccccc1-c1csc(C(O)(c2ccccc2)C(F)(F)F)n1 (stereo not drawn)	13	2	7	1	-3	-1	.	.
C=C(C)COc1cc2oc(=O)c(CC(=O)N3C[C@H]4C[C@@H](C3)c3cccc(=O)n3C4)c(C)c2cc1Cl	i	-191	-402	-244	0	16*	24*	25*
Cc1ccc(S(=O)(=O)CCC(=O)NNC(=O)CN(C)S(=O)(=O)c2ccc(C)cc2)cc1	4	-1	-6	1	-2	-1	.	.
CC(=O)Nc1cc(-c2ccccc2N(C)C)cn2c(-c3ccc(S(C)(=O)=O)cc3)cnc12	-122	-322	-29	-461	-74	13*	10	11*
COc1ccccc1-c1nnc(N)s1	-193	-12	-45	-15	-1	0	.	.
COc1ccc(CCNC(=O)COC(=O)c2ccccc2NCCO)cc1OC	i	i	i	i	0	19*	26*	34*
